For some assays here: Entries with a potency or affinity are not part of this list.
How the values were obtained:
Parameters in all cases: scale not given: direction of the effect not stated beside the values
[1] = biological target: Protein translocase subunit SecA (Escherichia coli (strain K12)) (UniProt P10408); experiment: Assay to Identify E. coli SecA ATPase Inhibitors; type: functional; conditions: 30 µM
[2] = biological target: T1, Ubiquitin-activating enzyme e1, putative (Leishmania donovani (strain BPK282A1)) (UniProt E9BSI1); experiment: Leishmania donovani Ubiquitin Activating Enzyme (LdE1); type: functional; conditions: 30 µM
T1 sequence (whole entry): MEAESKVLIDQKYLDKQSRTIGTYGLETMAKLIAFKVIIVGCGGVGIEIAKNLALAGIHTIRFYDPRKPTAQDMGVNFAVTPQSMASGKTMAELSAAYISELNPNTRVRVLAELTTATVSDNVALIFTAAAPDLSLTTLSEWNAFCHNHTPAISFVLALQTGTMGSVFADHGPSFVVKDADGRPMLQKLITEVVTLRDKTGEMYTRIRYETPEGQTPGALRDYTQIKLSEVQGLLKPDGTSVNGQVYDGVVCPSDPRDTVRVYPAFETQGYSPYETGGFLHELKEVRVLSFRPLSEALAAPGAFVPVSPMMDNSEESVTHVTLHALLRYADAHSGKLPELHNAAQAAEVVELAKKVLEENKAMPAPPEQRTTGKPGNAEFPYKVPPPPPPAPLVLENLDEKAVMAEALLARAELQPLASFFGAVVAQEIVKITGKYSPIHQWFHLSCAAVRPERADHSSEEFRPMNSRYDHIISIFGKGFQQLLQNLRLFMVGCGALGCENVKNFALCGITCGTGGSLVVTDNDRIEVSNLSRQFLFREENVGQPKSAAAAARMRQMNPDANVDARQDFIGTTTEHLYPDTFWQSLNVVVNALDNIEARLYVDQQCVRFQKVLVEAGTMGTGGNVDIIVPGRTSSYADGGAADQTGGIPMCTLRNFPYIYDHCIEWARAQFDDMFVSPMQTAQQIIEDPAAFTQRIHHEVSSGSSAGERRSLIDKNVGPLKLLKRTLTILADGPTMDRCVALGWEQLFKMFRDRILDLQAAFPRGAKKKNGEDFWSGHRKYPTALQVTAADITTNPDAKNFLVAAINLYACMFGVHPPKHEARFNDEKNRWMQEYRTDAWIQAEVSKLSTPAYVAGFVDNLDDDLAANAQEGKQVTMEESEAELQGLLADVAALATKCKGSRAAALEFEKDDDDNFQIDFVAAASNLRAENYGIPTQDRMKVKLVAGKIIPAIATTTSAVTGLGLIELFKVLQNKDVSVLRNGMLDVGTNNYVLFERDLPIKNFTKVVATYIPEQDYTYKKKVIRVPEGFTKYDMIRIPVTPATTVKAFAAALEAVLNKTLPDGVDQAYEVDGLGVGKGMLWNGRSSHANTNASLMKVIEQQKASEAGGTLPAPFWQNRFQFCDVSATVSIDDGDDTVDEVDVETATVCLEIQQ

[3] = biological target: AMP-activated protein kinase, AMPK (Homo sapiens) (UniProt P54646+O43741+P54619+Q9UGJ0+Q9Y478+Q13131+Q9UGI9); experiment: AMP-dependent Kinase enzyme assay. An in vitro enzyme assay that detects ADP turnover that is directly proportional to AMPK activity. This uses naive AMPK that is activated during the assay with MK-8722; type: functional; conditions: 30 µM
[4] = biological target: Sialic acid-binding Ig-like lectin 9 (Homo sapiens) (UniProt Q9Y336); experiment: Hs-Siglec9 ALPHAscreen SOP 20170721; conditions: 10 µM
[5] = tested on: Trypanosoma cruzi; experiment: Trypanosoma cruzi phosphomannomutase and mannose-1-phosphate guanylyltransferase assay; type: functional; conditions: 10 µM
[6] = biological target: T2, Arginase-2, mitochondrial (Homo sapiens) (UniProt P78540); experiment: in vitro enzyme assay to detect the production of urea directly proportional to the activity of Arginase II; type: functional; conditions: 33.3 µM; further: in the data most compounds retested in dose-response had high values
T2 sequence (whole entry): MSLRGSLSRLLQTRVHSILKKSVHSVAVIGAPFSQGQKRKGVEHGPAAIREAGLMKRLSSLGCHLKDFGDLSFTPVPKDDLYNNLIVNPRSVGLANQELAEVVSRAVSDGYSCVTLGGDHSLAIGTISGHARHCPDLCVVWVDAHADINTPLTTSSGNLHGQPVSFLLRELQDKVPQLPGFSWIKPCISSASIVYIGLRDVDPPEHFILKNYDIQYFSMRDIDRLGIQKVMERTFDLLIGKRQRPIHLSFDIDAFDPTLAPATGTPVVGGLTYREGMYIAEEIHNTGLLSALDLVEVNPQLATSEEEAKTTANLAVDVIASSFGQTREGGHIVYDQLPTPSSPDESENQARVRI

[7] = biological target: T3, Proteasome subunit beta (Trypanosoma cruzi) (UniProt O96673); experiment: Trypanosoma cruzi proteasome chymotrypsin-like activity (TcProtChymo) assay.; further: in the data most compounds retested in dose-response had high values; type: functional; conditions: 9.37 µM
T3 sequence (whole entry): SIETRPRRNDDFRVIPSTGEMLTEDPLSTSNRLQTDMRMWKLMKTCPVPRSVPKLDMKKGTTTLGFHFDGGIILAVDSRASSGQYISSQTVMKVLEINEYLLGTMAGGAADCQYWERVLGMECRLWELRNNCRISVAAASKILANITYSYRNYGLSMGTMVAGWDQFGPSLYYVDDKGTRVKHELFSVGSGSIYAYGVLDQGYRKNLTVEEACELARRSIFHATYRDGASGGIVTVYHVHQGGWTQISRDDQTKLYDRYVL

[8] = organism: Homo sapiens; experiment: To identify inhibition of the IFN signalling (Jak-Stat) pathway via expression of an eGFP reporter gene under the control of an IFN-stimulated response element (ISRE) containing MxA promoter.; type: functional; conditions: 30 µM
[9] = biological target: T4, Tyrosyl-tRNA synthetase, putative (Trypanosoma cruzi (strain CL Brener)) (UniProt Q4DSP6); experiment: Trypanosoma cruzi tyrosyl tRNA synthetase (TcYRS) _High Tyrosine SOP; type: functional; conditions: 30 µM; further: in the data most compounds retested in dose-response had high values
T4 sequence (whole entry): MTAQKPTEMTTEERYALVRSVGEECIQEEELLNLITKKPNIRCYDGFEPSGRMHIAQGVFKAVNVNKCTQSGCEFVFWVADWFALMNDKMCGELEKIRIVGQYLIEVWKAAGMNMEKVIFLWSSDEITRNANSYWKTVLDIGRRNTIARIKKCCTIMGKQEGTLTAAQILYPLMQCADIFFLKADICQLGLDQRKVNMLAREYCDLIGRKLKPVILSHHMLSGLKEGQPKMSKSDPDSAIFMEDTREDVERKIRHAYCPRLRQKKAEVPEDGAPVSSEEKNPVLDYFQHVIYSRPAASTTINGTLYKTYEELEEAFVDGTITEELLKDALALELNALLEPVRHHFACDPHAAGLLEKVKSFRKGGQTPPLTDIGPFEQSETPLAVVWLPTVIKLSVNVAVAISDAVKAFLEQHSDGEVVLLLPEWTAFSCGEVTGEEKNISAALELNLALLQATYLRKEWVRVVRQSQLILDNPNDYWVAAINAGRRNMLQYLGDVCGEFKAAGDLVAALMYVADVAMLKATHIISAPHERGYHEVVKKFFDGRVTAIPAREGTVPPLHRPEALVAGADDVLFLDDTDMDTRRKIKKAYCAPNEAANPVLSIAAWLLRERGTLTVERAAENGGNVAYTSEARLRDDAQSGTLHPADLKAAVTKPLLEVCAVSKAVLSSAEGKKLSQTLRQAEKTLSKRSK

[10] = biological target: T4, Tyrosyl-tRNA synthetase, putative (Trypanosoma cruzi (strain CL Brener)); experiment: Trypanosoma cruzi tyrosyl tRNA synthetase (TcYRS) SOP; type: functional; conditions: 30 µM
[11] = biological target: Chromo domain-containing protein 1 (Saccharomyces cerevisiae (strain ATCC 204508 / S288c) (Baker's yeast)) (UniProt P32657); experiment: ScCHD-1 Enzyme Inhibition Assay; type: functional; conditions: 30 µM; further: in the data most compounds retested in dose-response had high values
Sequence of Chromo domain-containing protein 1 (Saccharomyces cerevisiae (strain ATCC 204508 / S288c) (Baker's yeast)) (P32657 whole entry, the tested form may be a part): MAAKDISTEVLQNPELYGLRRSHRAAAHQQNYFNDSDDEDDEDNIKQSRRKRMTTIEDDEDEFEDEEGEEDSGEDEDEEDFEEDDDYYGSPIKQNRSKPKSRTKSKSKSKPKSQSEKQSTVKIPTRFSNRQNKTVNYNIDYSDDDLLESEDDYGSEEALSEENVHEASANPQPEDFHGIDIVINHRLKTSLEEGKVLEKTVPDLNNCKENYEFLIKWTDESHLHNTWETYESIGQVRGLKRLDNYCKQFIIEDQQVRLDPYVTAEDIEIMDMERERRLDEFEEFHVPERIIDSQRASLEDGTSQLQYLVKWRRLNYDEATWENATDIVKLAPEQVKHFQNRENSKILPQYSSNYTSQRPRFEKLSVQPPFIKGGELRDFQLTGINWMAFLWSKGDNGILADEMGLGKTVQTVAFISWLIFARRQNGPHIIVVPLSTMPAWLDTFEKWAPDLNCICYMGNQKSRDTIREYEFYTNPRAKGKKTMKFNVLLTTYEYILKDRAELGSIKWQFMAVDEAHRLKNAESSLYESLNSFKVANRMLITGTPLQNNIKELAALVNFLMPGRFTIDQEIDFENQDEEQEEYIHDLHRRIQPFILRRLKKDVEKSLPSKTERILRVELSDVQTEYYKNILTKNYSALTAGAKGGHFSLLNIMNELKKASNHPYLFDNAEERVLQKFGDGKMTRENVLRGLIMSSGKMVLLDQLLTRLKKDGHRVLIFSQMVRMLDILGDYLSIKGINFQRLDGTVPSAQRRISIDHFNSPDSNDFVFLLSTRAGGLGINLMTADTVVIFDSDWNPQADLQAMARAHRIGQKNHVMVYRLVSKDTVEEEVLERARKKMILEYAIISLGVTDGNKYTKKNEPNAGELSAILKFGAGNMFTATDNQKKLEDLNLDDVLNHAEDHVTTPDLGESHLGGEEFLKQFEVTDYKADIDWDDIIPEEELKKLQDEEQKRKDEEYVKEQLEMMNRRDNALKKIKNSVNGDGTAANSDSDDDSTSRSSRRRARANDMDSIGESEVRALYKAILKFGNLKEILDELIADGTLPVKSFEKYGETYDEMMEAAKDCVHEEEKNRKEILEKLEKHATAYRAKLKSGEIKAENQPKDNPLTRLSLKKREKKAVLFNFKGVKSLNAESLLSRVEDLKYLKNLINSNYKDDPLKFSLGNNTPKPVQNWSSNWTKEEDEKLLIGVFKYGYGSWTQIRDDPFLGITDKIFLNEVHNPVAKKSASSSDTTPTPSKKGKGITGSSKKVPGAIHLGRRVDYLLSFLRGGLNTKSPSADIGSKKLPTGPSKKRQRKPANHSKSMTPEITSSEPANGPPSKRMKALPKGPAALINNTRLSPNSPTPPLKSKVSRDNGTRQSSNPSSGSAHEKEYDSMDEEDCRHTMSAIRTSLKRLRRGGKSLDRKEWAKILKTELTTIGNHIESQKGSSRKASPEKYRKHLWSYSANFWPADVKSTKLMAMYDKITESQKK

Sequence of Protein translocase subunit SecA (Escherichia coli (strain K12)) (P10408 whole entry): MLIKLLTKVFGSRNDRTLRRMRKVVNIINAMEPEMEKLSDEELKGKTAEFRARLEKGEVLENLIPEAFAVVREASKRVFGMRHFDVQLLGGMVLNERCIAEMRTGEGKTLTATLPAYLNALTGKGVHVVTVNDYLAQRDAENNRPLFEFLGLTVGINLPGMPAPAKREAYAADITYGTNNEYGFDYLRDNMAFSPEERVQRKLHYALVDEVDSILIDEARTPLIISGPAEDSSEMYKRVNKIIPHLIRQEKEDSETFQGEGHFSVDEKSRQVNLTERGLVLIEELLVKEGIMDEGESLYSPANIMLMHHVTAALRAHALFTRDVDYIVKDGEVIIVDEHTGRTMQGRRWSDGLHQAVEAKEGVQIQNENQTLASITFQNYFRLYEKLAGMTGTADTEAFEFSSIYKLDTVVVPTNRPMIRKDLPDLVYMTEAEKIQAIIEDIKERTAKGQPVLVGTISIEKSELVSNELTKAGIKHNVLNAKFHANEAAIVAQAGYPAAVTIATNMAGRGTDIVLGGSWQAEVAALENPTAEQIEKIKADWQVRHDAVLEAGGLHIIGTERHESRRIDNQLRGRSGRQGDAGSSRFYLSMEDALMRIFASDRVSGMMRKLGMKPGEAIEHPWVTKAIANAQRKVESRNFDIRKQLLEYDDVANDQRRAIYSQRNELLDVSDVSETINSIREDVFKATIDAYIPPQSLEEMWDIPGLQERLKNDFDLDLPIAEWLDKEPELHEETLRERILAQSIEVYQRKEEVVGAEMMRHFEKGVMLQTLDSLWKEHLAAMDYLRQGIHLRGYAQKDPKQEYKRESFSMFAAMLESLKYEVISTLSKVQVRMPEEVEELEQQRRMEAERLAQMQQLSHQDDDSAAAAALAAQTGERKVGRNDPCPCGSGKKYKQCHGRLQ
Sequence of Sialic acid-binding Ig-like lectin 9 (Homo sapiens) (Q9Y336 whole entry): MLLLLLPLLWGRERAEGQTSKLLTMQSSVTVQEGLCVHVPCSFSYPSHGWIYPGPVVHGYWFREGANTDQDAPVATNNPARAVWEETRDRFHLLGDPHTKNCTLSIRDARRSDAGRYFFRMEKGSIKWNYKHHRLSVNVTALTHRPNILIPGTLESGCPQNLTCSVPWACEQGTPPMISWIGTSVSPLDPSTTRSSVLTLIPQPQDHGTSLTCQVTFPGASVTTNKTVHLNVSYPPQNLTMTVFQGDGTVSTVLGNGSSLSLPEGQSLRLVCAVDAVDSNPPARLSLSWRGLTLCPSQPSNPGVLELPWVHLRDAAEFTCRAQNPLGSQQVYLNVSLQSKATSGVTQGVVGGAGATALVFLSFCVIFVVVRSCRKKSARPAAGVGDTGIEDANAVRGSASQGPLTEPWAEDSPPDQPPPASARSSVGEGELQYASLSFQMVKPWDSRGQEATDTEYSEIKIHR

Row | Compound | Percent Effect [1] [%] | Percent Effect [2] [%] | Percent Effect [3] [%] | Percent Effect [4] [%] | Percent Effect [5] [%] | Percent Effect [6] [%] | Percent Effect [7] [%] | Percent Effect [8] [%] | Percent Effect [9] [%] | Percent Effect [10] [%] | Percent Effect [11] [%]
1 | Cc1nnc2n1CCN(C(=O)c1cc(Cl)c(Cl)n1C)C2 | -1.98 | 5.26 | -1.75 | 6.76 | 2.63 | -1.53 | 0.501 | -1.85 | -1.47 | 7.32 | -1.57
2 | Cc1nc(CN2C(=O)CCC23CCN(c2ncccn2)CC3)cs1 | -1.55 | 16 | -2.28 | 4.1 | 5.02 | -54.7 | 19.3 | -8.11 | 5.21 | 5 | -8.28
3 | O=C(Cn1ccc2c(Cl)cccc21)N[C@@H](C(=O)O)c1ccccc1 | -1.64 | 4 | 6.31 | 0.703 | -4.71 | -7.57 | 19.8 | -11.3 | -7.41 | -2.56 | -4.5
4 | COc1ccc(CNCC2CC2)cc1F | -3.45 | 0 | 3.06 | 6.66 | 1.56 | -1.67 | 3.47 | -5.14 | 4.95 | 3.66 | -2.56
5 | Fc1ccc2[nH]c(C3CCCN3CCc3ccccn3)nc2c1 (configuration not stated) | -0.354 | 8.22 | -4.31 | 9.65 | 1.98 | -1.2 | 18.6 | -28.3 | 13.5 | 23.5 | 2.89
6 | CC(NC(=O)NCCCO)c1ccc2c(c1)OCCO2 (configuration not stated) | -1.5 | 16.2 | 0.694 | -1.77 | 1.76 | 3.51 | 14.2 | 2.1 | 4.95 | 28.1 | -6.78
7 | Cc1cnc2c(S(=O)(=O)NCC3CCN(C4CC4)C3)cccc2c1 (configuration not stated) | -4.76 | -2.63 | -3.93 | -5.34 | 5.32 | -3.6 | -7.53 | -27.5 | 11.3 | 6.17 | 6.25
8 | Cc1cc(C[C@@H]2COC[C@H]2NCc2ccc(Br)s2)on1 | -7.36 | 1.35 | 9.27 | -0.828 | -2.77 | -7.19 | -1.72 | 31.8 | -2.15 | -3.9 | -6.34
9 | O=C(c1cccc(S(=O)(=O)NCCCc2ncc[nH]2)c1)N1CCOCC1 | -1.26 | 5.48 | -0.693 | -4.52 | -7.05 | 4.09 | 13.8 | 5.99 | 2.15 | 7.5 | -3.79
10 | CC(NC1CCN(CCS(C)(=O)=O)CC1)c1ccc(Cl)cc1 (configuration not stated) | -1.94 | 0 | -3.49 | 0.142 | -5.02 | -0.476 | 3.62 | 21.6 | 0.529 | 7.32 | -2.22
11 | CC(C)C(=O)NCc1cccc(N2CCCCC2=O)c1 | -6.2 | 18.2 | -3.27 | -10.4 | 5.78 | 1.05 | 11.7 | 0.702 | 3.81 | 21.2 | -12.3
12 | Cc1cnn(CC(C)NCc2ccc(S(C)(=O)=O)cc2)c1 (configuration not stated) | -2.77 | 13.9 | -0.525 | 2.13 | -1.74 | -3.23 | 12.3 | 0.644 | 8.33 | 25.3 | -28
13 | CC(CNC(=O)Nc1cn[nH]c1)N1CCOCC1 (configuration not stated) | -0.592 | 13 | 1.69 | -6.2 | -3.04 | 6.53 | 15.9 | 25 | 7.62 | 18.8 | -18.5
14 | Cc1cnn(C2CCCN(C(=O)Cc3cn4ccccc4n3)C2)c1 (configuration not stated) | -5.24 | 19 | -2.41 | -0.453 | -0.103 | -1.5 | 11.8 | 4.05 | 1.04 | 17.7 | -26.5
15 | Cc1ccc(C(=O)N2CCn3cc(CN(C)Cc4ccco4)nc3C2)o1 | 2.2 | 0 | 3.27 | 0.0829 | -4.24 | 3.23 | 3.13 | 0.489 | 1.06 | 3.85 | 105
16 | Cc1cc(C)n(CC(C)CNC(=O)[C@@H](C)NC(=O)OC(C)(C)C)n1 (some centres not stated) | -2.44 | 7.89 | 3.79 | 1.85 | 0.487 | -5.92 | 17.7 | -12.5 | 4.25 | 13 | -2.31
17 | CN(C)Cc1nn(C)c2c1CCN(S(=O)(=O)c1cccs1)C2 | -0.0797 | 13 | 2.64 | -2.7 | 1.48 | 3.23 | 5.57 | 14.8 | 8.47 | 8.97 | -7.57
18 | Cc1cc(F)c(S(=O)(=O)NCCCN2CCC(O)CC2)cc1F | 0.398 | 5.2 | 5.04 | -1.8 | -10.9 | -24.8 | 15.8 | 19.9 | -1.07 | 1.24 | -1.88
19 | O=C(NCC1CC1)C1CN(C(=O)c2cccc(Cl)c2)CC12CCOCC2 (configuration not stated) | 1.58 | 10.4 | 52.3 | -13.8 | -9.37 | 5.81 | 16.4 | 12.4 | 2.12 | -8.97 | -9.61
20 | Cc1[nH]nc2ncc(C(=O)N3CCN(CC(C)C)CC3)cc12 | -2.98 | 15.8 | 10.4 | -2.95 | 7.56 | -3.24 | 7.36 | -2.6 | 8.37 | 23.5 | -7.62
21 | Cc1cnn(CCNCc2csc(-c3ccc4c(c3)OCO4)n2)c1 | -4.64 | -13.2 | -1.92 | -4.07 | -5.83 | 2.68 | 11.2 | 24 | 1.47 | 4.88 | 18
22 | Cc1cc(C)n(CC2CCCN2C(=O)c2ccc3c(c2)OCO3)n1 (configuration not stated) | -1.47 | 6.33 | 1.3 | -3.57 | 2.15 | -1.5 | 8.75 | 1.15 | 2.08 | 2.53 | 0.284

From ChEMBL document CHEMBL3988442, “University of Dundee, Small-Polar-MMV Screening Library” (2021)
